Assay outcomes: PubChem, National Center for Advancing Translational Sciences (NCATS)
Hsp90 Hop PPI: changes Hsp90-Hop TPR2A binding signal, up or down; Potency, µM (series often up to 57 µM), for inactives: at the highest dose activity change, negative = inhibition; AlphaScreen TPR2A-His6 binding biotin-Hsp90 C-terminal peptide; hit rate 0.44% among 71,000; AID 595; active = well fitted curve in either direction with a large enough effect; inconclusive = small, poorly fitted or top-dose-only effect, or another doubt; also: potency is read from the fitted curve at half-maximal effect; % is scaled to controls: 0 for no effect and ±100 for the full control effect
IkB signaling: inhibitors of IkB signaling in ABC-DLBCL cells. ABC-DLBCL IkBa-CBG/CBR dual luciferase ratio, 4 h; response scale: scaled: untreated 0%, proteasome inhibitor 100%. hit rate 0.04% among 110,000. Potency, µM (series often up to 57.1 µM), for the others: top-dose IkBa stabilization activation; active = well fitted curve in the direction sought with a large enough effect in the signal ratio, not every such curve was filed as active; inconclusive = small, poorly fitted or top-dose-only effect, or a change in a side signal; the % refers to the signal ratio;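 also: potency is read from the fitted curve at half-maximal effect; the direction sought is a rising ratio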
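Curves were fitted separately to fusion (green), unfused (red) and ratio luminescence, then classed by r2, magnitude and activity. Cells: OCI-Ly3, 4 h compound plus doxycycline at 37C; 10 uM MG-132 defined full response.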
p53ts 32C tox: cytotoxicity in p53ts cells at permissive temperature. Potency, µM (series often up to 46.1 µM), for inactives: at the top dose activity change, negative = cytotoxicity, most hits filed as cytotoxic. hit rate 0.93% among 130,000. H1299-p53A138V at 32C, ATP luminescence viability, 24 h. AID 924;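 also: potency is read from the fitted curve at half-maximal effect; 0% = DMSO and -100% = full killing by reference compound; nearly all actives have a fitted effect of over 55% in size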
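Viability by ATPlite luminescence after 24 h compound treatment (up to 46 uM) at the permissive 32C. Cells are H1299 carrying p53 A138V. Scale runs from DMSO basal to 100 uM tamoxifen as full kill; AC50 from Hill fits.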
FLuc inh: inhibitors of firefly luciferase; Potency, µM (series often up to 57.1 µM), for the others: at the highest dose activity change, negative = inhibition, most hits filed as inhibitors; P08659; hit rate 2.2% among 72,000; purified firefly luciferase, luminescence, 8 min; AID 411; also: potency is read from the fitted curve at half-maximal effect; % is scaled to controls: 0 for no effect and ±100 for the full control effect; nearly all actives have a fitted effect of over 40% in size
Target sequence (P08659 whole entry, looked up): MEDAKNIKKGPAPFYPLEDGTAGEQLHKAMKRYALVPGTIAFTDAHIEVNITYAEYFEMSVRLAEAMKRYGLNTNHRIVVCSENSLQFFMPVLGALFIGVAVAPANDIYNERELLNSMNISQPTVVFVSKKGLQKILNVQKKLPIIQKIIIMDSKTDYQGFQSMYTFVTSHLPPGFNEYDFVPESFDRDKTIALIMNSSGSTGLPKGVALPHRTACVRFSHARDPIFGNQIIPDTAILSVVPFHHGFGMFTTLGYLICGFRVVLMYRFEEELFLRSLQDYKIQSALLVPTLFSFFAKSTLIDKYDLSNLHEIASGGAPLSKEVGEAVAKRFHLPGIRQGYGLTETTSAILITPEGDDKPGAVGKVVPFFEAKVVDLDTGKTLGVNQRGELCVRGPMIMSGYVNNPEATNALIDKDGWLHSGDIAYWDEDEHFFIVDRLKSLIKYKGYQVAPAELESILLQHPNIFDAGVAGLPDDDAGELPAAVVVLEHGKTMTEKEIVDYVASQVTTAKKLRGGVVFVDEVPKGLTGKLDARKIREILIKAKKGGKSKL
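qHTS concentration-response profiling: light output of P. pyralis luciferase with luciferin and 10 uM ATP, imidazole buffer pH 7.2. Read by luminescence after 8-min room-temperature incubation.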
p53ts 39C tox: p53ts cell cytotoxicity, nonpermissive temperature; H1299-p53A138V viability at 39C, ATP luminescence, 24 h; Potency, µM (top dose mostly 46.1 µM), for inactives: at the highest dose activity change, negative = cell killing, hits mostly cytotoxic; hit rate 1.5% among 130,000; also: potency is read from the fitted curve at half-maximal effect; % is scaled to controls: 0 for no effect and ±100 for the full control effect; nearly all actives have a fitted effect of over 55% in size
IMPase cell inh: cell-permeable inhibitors of inositol monophosphatase (IMPase); AID 901; P97697; 120,000 tested, under 10 active; inhibition (IP1 accumulation), % at 46.1 µM; CHO-M1 cells, IP1 accumulation, HTRF TR-FRET ratio; active = well fitted curve in the direction sought with a large enough effect in the signal ratio, not every such curve was filed as active; inconclusive = small, poorly fitted or top-dose-only effect, or a change in a side signal; inactive = no such curve, though single readings can be large or run the other way; the % refers to the signal ratio;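 also: cells stimulated with carbachol in lithium chloride buffer; plate controls were DMSO basal wells for no effect and reference inhibitor wells for full effect; higher means more IMPase inhibition seen as more IP1 and lower FRET ratio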
Target sequence (P97697 whole entry, looked up): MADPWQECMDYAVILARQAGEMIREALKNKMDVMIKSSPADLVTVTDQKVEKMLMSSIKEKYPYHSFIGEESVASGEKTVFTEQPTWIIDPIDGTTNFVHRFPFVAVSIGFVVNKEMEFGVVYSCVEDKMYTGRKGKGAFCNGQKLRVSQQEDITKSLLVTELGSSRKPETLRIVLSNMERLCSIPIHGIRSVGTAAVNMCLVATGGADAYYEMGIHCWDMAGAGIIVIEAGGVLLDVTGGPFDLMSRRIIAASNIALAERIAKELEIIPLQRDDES
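Cellular IMPase inhibition is scored as a rise in cytosolic IP1, detected by competitive TR-FRET between d2-labelled IP1 and a europium anti-IP1 antibody. M1-expressing CHO cells were stimulated with carbachol for 30 min at 37C, with lithium (50 mM LiCl) present in the buffer.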
Numbers without * were called inactive; ? = inconclusive; . = not tested or not shown; ! = not active in a repeat; [ ] = dose if it differs, or a comment. Many of the other results were omitted from the sample, so hits are more common in it than they were. Unless noted, calls follow the shape of the dose curve; as a rule, active = well fitted curve in the direction sought with a large enough effect; inconclusive = small, poorly fitted or top-dose-only effect, or another doubt; inactive = no such curve, though single readings can be large; an effect the other way counts as inactive or inconclusive.

SMILES	Hsp90 Hop PPI	IkB signaling	p53ts 32C tox	FLuc inh	p53ts 39C tox	IMPase cell inh
O=c1c2ccccc2nc(N2CCCC2)n1-c1ccccc1	.	.	.	.	.	-0.5
CN1C[C@H](C(=O)N[C@@]2(C)O[C@@]3(O)[C@H]4CCCN4C(=O)[C@@H](Cc4ccccc4)N3C2=O)C=C2c3cccc4[nH]cc(c34)C[C@@H]21	-11.6%[11 µM]	-0.4%[11.4 µM]	11.2%[9.22 µM]	-0.4%[11.4 µM]	10.0%[9.22 µM]	.
O=C1CC(N2CCC(n3c(=O)[nH]c4ccccc43)CC2)C(=O)N1c1ccc(F)cc1 (stereo unspecified)	?	5.4%	4.0%	0.8%	7.6%	-0.4
N=C(N)SCc1ccc(Cl)c2ccccc12 (tested in a mixture with another compound)	-0.3%[11 µM]	8.7%[11.4 µM]	-7.1%[9.22 µM]	3.9%[11.4 µM]	-4.5%[9.22 µM]	.
N[C@H](Cn1oc(=O)[nH]c1=O)C(=O)O	-8.7%	-4.6%	.	0.6%	.	.
O=c1c2ccccc2[se]n1-c1ccccc1	?	?	3.9%	15.8µM*	?	2.4
C[n+]1c(/C=C\c2ccc(O)c3ncccc23)[se]c2ccccc21	3.16µM*	1.0%[11.4 µM]	-17.5%[9.22 µM]	-1.1%[11.4 µM]	?	.
CCN1C[C@@]2(COC(=O)c3ccccc3N3C(=O)C[C@H](C)C3=O)CC[C@H](OC)[C@@]34[C@@H]5CC6[C@@H](OC)C[C@@](O)([C@H]5[C@H]6OC)C(O)([C@@H]13)[C@@H](OC)[C@H]24	-4.0%	0.2%[11.4 µM]	.	2.7%[11.4 µM]	.	.
CC(=O)OC1=CC2=CC[C@H]3[C@H]4CCC(=O)[C@@]4(C)CC(=O)[C@]3(S)[C@]2(C)CC1	-5.8%[11 µM]	1.7%[11.4 µM]	-6.6%[9.22 µM]	1.3%[11.4 µM]	6.4%[9.22 µM]	.
COc1ccc2c(c[n+](C)c3c4cc5c(cc4ccc23)OCO5)c1OC	-11.6%	?	5.01µM*	31.6µM*	12.6µM*	21.6
CC(C)[C@@]1(NC(=O)[C@@H]2C[C@H]3c4cccc5[nH]cc(c45)C[C@@H]3N(C)C2)O[C@@]2(O)[C@H]3CCCN3C(=O)[C@H](Cc3ccccc3)N2C1=O	-9.5%	?	?	-2.6%	31.6µM*!	10.4
Brc1ccc(Oc2cc(Br)c(Br)cc2Br)c(Br)c1	31.6µM*!	2.2%	11.6%[1.84 µM]	.	4.8%	.
Cc1cc(O)c2c(c1)C(=O)c1cc(O)cc(O)c1C2=O	5.01µM*!	?	41.9%	-6.5%[11.4 µM]	67.8%	5.0
C[C@@H](Cc1cccc(C(F)(F)F)c1)NCCCc1ccccc1	-0.8%	?	-5.0%	2.9%	25.1µM*	16.2
COc1ccc2c(c1O)-c1cccc3c1[C@H](C2)N(C)CC3	-4.2%	-0.1%	-10.4%	2.8%	-3.5%	3.4
O=c1[nH]c2ccccc2n1C1CCN(CCCC(c2ccc(F)cc2)c2ccc(F)cc2)CC1	-10.8%	0.6%	25.1µM*!	0.8%[25.5 µM]	15.8µM*	?
C=CCN1CC[C@]23c4c5ccc(O)c4O[C@@H]2/C(=N/NC(=O)c2ccccc2)CC[C@@]3(O)[C@H]1C5	-4.2%	?	-8.6%	-6.4%	12.3%	-3.5
Cc1oc(-c2ccccc2Cl)nc1CN1C(=O)CN=C(c2ccccc2)c2cc(Cl)ccc21	.	?	-4.4%	.	-8.0%	.
Clc1ccc(C(c2ccc(Cl)cc2)C(Cl)Cl)cc1	31.6µM*	5.3%	-6.2%[1.84 µM]	.	-1.3%	.
c1cc(CCN2CCCCC2)ccn1	-2.9%[11 µM]	-0.8%[11.4 µM]	4.6%[9.22 µM]	0.0%[11.4 µM]	-9.4%[9.22 µM]	.
Cc1ccc2nc3c(cc2c1)CC1(C(=O)N(C)C(=O)N(C)C1=O)C1COCCN31 (stereo unspecified)	-8.9%	0.8%	-19.1%	?	-19.9%	1.1
Cc1oc(-c2cccc(Cl)c2)nc1CN1CCC(C(=O)NCCCN2CCN(c3cccc(Cl)c3)CC2)CC1	.	?	-17.3%	.	10µM*	.
C=C[C@@H]1CN2CC[C@H]1C[C@H]2[C@@H](O)c1ccnc2ccccc12	1.2%	2.4%[11.4 µM]	.	-1.8%[11.4 µM]	.	.
CN1CCN(c2ccc3ccccc3n2)CC1	-4.6%	-0.1%	-0.5%	-3.5%	-15.2%	4.5
Cc1ccc(NC(=O)Nc2ccc3nc(N4CCN(C)CC4)cc(C)c3c2)cc1F	.	-5.6%	25.1µM*	.	?	.
SMILES	Hsp90 Hop PPI	IkB signaling	p53ts 32C tox	FLuc inh	p53ts 39C tox	IMPase cell inh
Cc1ccc2nc3c(cc2c1)CC1(C(=O)N(C)C(=O)N(C)C1=O)C1CCCCN31 (stereo unspecified)	7.9%	-1.5%	?	6.31µM*	?	-1.1
CCCOc1ccc(C(=O)Nc2ccc(-c3cc4ccccc4oc3=O)c(C)c2)cc1	.	?	?	.	6.31µM*	-9.3
CC(C)(C)[C@@]1(O)C[C@@H]2OC(=O)C[C@@]23C(=O)O[C@H]2OC(=O)[C@@H](O)[C@]231	1.0%	0.5%[11.4 µM]	.	1.0%[11.4 µM]	.	.
[CH3][Hg][Cl]	-4.3%	?	8.8%[1.84 µM]	.	15.8µM*	.
CC(O)(CS(=O)(=O)c1ccccc1)C(=O)Nc1cccc(C(F)(F)F)c1 (stereo unspecified)	.	.	.	.	.	-7.0
Cc1nc(-c2ccc(-c3ccc(C(=O)N4CCc5cc6c(cc54)C4(CCN(C)CC4)CO6)cc3)c(C)c2)no1	?	?	15.8µM*	-21.0%	10µM*	7.4
CN(C(=O)Cc1ccc(Cl)c(Cl)c1)[C@H](CN1CCCC1)c1cccc(N=C=S)c1	-13.3%	?	31.6µM*	4.4%	31.6µM*	0.6
CC(=O)Oc1ccc(/C=C/c2cc(OC(C)=O)cc(OC(C)=O)c2)cc1	.	.	7.94µM*	.	6.31µM*	.
COC(=O)/C(C)=C\CC12OC(C)(C)C3CC(C=C4C(=O)c5c(OC)c6c(c(CC=C(C)C)c5OC431)OC(C)(CCC=C(C)C)C=C6)C2=O (stereo unspecified)	.	.	3.98µM*	.	6.31µM*	.
[Cl-].[Cl-].[Hg+2]	-0.1%	?	.	.	25.1µM*	.
COC(=O)C1CN(C#N)N(c2ccc(Cl)cc2)C12c1ccccc1-c1ccccc12 (stereo unspecified)	.	.	3.98µM*	.	11.2µM*	11.0
CN(C)CCCNc1c2c(nc3ccc(Cl)cc13)CCCC2	1.0%[11 µM]	-1.6%[11.4 µM]	-15.3%[9.22 µM]	0.1%[11.4 µM]	-4.8%[9.22 µM]	.
O[N+]1=CC=CCC1=S.On1ccccc1=S.[Zn]	.	.	0.794µM*	.	3.98µM*	.
C=C(C)[C@H]1[C@H]2OC(=O)[C@@H]1[C@]1(O)C[C@H]3O[C@]34C(=O)O[C@H]2[C@]14C	?	0.2%[11.4 µM]	.	1.4%[11.4 µM]	.	.
Clc1ccc(C(c2ccc(Cl)cc2)C(Cl)(Cl)Cl)cc1	27.3%	-0.6%	-26.7%	.	?	.
Cc1ccccc1Cn1cccc(C(=O)Nc2nc3ccccc3s2)c1=O	.	3.3%	10.7%	.	10µM*	.
COc1cc2c(cc1OC)[C@]13CCN4CC5=CCO[C@@H]6CC(=O)N2[C@@H]1[C@H]6[C@@H]5C[C@H]43	-7.3%	-0.9%[11.4 µM]	.	-0.1%[11.4 µM]	.	.
